The term AC50 denotes the midpoint of the concentration-response curve, whichever way the signal moves.

Structures are written as SMILES. Several values for one entry are separate records, joined by “and”; a condition that tells them apart may be missing. Equal entries are not always repeated. Where a structure was tested more than once in an assay, its records may differ in their call. Activity calls are given as the source filed them. How the source made its calls: active means hit-call score of the fitted dose curve at least 0.9, where 1 is the maximum; inactive means score below 0.9.

Read-out in this experiment: Cytochrome P450 (CYP1A2), CYP1A2 (gene 1544)
In words: LTEA_HepaRG_CYP1A2: Life Technologies and Expression Analysis (LTEA) Assay for Cytochrome P450 (CYP1A2) using HepaRG (AID 2283479).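 On AC50: TaqMan qRT-PCR transcript level normalized to ACTB GAPDH and POLR2A.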 As to conditions: mRNA level, 48 h; actives raise or lower the signal. On the procedure: LTEA_HepaRG is a cell based, multiplexed-readout assay that uses HepaRG, a human liver cell line, with measurements taken at 48 hours after chemical dosing on a 96-well plate.LTEA_HepaRG_CYP1A2 is one of 102 assay component(s) measured in the LTEA HepaRG cell culture assay. It is a marker of NR mediated metabolism.Data from the assay component LTEA_HepaRG_CYP1A2 was analyzed into 1 endpoint. This assay endpoint, LTEA_HepaRG_CYP1A2, was analyzed with bidirectional fitting relative to DMSO as the negative control and baseline of activity. Using a type of inducible reporter, measures of mRNA induction for gain or loss-of-signal activity can be used to understand regulation of transcription factor activity. To generalize the intended target to other relatable targets, this assay endpoint is annotated to the cyp intended target family, where the subfamily is xenobiotic metabolism.
A total of 1060 chemcials from the ToxCast library were tested in eight-point concentration-response experiments. Cell culture and cytotoxicity assays were conducted at Thermo Fisher Scientific's Custom Services facility (Madison, WI). A single lot of human HepaRG cells (Thermo Fisher Scientific, Frederick, MD) was used for the cell culture experiments. 96-well format collagen type I coated plates of human HepaRG cells were prepared using established methods. Briefly, cryopreserved HepaRG cells were thawed, plated at a density of approximately 100,000 cells/well in HepaRG Thaw, Plate, and General Purpose media (HPRG770, Thermo Fisher Scientific), and incubated for 48 hours. 0.5% DMSO was selected as vehicle control to balance the requisite need of DMSO in HepaRG cultures to maintain differentiation (for example, baseline metabolism, proportions of hepatocytes vs. cholangiocytes), while enabling further hepatic receptor pathway activation (for example, PXR and CAR) in response to chemical exposure. 48 hours after plating, the culture medium was replaced with HepaRG Serum-Free Incudtion Media. Cells were exposed to each test chemical in duplicate and maintained in CO2 incubators for another 48 hours. Chemical plates were thawed to room temperature and 200x concentrations of treatment groups were prepared. 8-point conentration-reponse curves were made with the highest exposure at 100 uM, followed by half-log dilutions, all in 0.5% DMSO. Each test plate contained variouse controls, induction positive controls (1mM phenobarbital), cytotoxicity positive controls ([…] aflatoxin B1), vehicle controls (0.5% DMSO), and total lysis controls (0.5% DMSO). Cell morphology images were taken using an Essen IncuCyte FLR automated microscope, with six 96-well plates imaged in about 24 minutes. Images were captured and exported and JPEG files. Spent culture media was transfered to black-well plates for the LDH assay, and remaining media was sorted at -80 C for later use. Cells were treated with RLT buffer and frozen until shipped for gene expression analysis. Total RNA was isolated from the cell suspension in 75 uL of Buffer RLT (Qiagen, Germantown, MD 20874) by Quintiles/Expression Analysis (Durham, NC) using a custom isolation procedure. Total RNA from each plate well was transferred to a preamplification plate. Fluidigm's 96.96 Dynamic ArrayTM (Fluidigm, Amsterdam, the Netherlands) technology was used for gene expression analyses by quantitative reverse transcription polymerase chain reaction (qRT-PCR, performed by Quintiles/Expression Analysis, Durham, NC)89. Standard TaqManTM Assays (Applied Biosystems/ThermoFisher Scientific, Foster City, CA) were used to assess the expression of 93 genes selected based on their selectivity and sensitivity to important hepatic receptors known to be modulated by environmental chemicals; importance in human hepatocyte functionality; and hepatotoxicity. […]
As for `CCCCNC(=O)OCC#CI`, the AC50 is 31.1 µM (active).

`O=C(Nc1ccccc1)Nc1ccnc(Cl)c1`: the half-maximal activity concentration (AC50) is 25.8 µM (active).

For the compound `O=C(O)COc1nc(Cl)c(Cl)cc1Cl`, the compound was classed as inactive.

As for `COc1ccc(C(c2ccc(OC)cc2)C(Cl)(Cl)Cl)cc1`, the outcome was inactive.

Consider `CC(C)(C)c1ccc(CSc2cnn(C(C)(C)C)c(=O)c2Cl)cc1`, for which the AC50 was 2.36 µM (active).

Regarding `CCc1nn(C)c(C(=O)NCc2ccc(C(C)(C)C)cc2)c1Cl`, the half-maximal activity concentration (AC50) was 0.866 µM (active).

Turning to `COC(=O)c1ccccc1C(=O)OC`, the compound was classed as inactive.

In the case of `CCCN(CCC)c1c([N+](=O)[O-])cc(S(N)(=O)=O)cc1[N+](=O)[O-]`, the AC50 is 87.5 µM (active) and the compound was called inactive.

For the compound `CCNc1nc(Cl)nc(NC(C)C)n1`, the AC50 is 50 µM (active).

For `C=CCC1=C(C)[C@@H](OC(=O)[C@@H]2[C@@H](C=C(C)C)C2(C)C)CC1=O`, the compound was called inactive.

As to `CCCCC(CC)COC(=O)c1ccccc1C(=O)OCC(CC)CCCC` (stereo not given), the AC50 is 50 µM (active).

For `Cc1cc(Cl)ccc1OCC(=O)O`, the concentration at half-maximal activity (AC50) is 50 µM (active).

As to `CCCCOC(=O)c1ccccc1C(=O)OCCCC`, the call was inactive.

On to `CCNc1nc(Cl)nc(NCC)n1`, for which the AC50 is 50 µM (active).

Regarding `OC(c1ccc(Cl)cc1)(c1cncnc1)c1ccccc1Cl` (stereo not given), the AC50 is 86.6 µM (active).

Take `CNC(=O)ON=CC(C)(C)SC`: the call was inactive.

Take `COP(=S)(OC)Oc1nc(Cl)c(Cl)cc1Cl`: the AC50 was 66.5 µM (active).

In the case of `CCCCNC(=O)n1c(NC(=O)OC)nc2ccccc21`, the AC50 is 20.7 µM (active).

Regarding `C#CCOS(=O)OC1CCCCC1Oc1ccc(C(C)(C)C)cc1` (stereo not given), the compound was classed as inactive.

For the compound `CC1=C(C(=O)Nc2ccccc2)SCCO1`, the AC50 is 50 µM (active).

`O=C(O)c1nc(Cl)ccc1Cl`: the AC50 was 50 µM (active) and the compound was classed as inactive.

For `CN(C)C(=S)SSC(=S)N(C)C`, the compound was called inactive.

For the compound `CCOP(=S)(OCC)SCn1c(=O)oc2cc(Cl)ccc21`, the concentration at half-maximal activity (AC50) was 75.3 µM (active).

For the compound `Cc1c(F)c(F)c(COC(=O)C2C(/C=C(\Cl)C(F)(F)F)C2(C)C)c(F)c1F` (stereo not given), the call was inactive.

With `CCON=C(CC)C1=C(O)CC(c2c(C)cc(C)cc2C)CC1=O` (stereo not given), the compound was called inactive.

For the compound `CO/C=C(/C(=O)OC)c1ccccc1Oc1cc(Oc2ccccc2C#N)ncn1`, the AC50 was 84.5 µM (active) and 65.9 µM (active) and 66.5 µM (active).

Consider `COC(=O)N(OC)c1ccccc1COc1ccn(-c2ccc(Cl)cc2)n1`, for which the AC50 was 12.4 µM (active).

On to `Oc1ccccc1-c1ccccc1`, for which the compound was classed as inactive.

Consider `N#Cc1nn(-c2c(Cl)cc(C(F)(F)F)cc2Cl)c(N)c1S(=O)C(F)(F)F` (stereo not given), for which the AC50 was 58.3 µM (active).

With `CCCC1COC(Cn2cncn2)(c2ccc(Cl)cc2Cl)O1` (stereo not given), the AC50 is 50 µM (active).

`C=CC1(C)OC(=O)N(c2cc(Cl)cc(Cl)c2)C1=O` (stereo not given): the AC50 is 18.8 µM (active).

Consider `CCOC(=O)CC(SP(=S)(OC)OC)C(=O)OCC` (stereo not given), for which the AC50 was 13.8 µM (active).

Turning to `COC(=O)C=C(C)OP(=O)(OC)OC`, the call was inactive.

As for `CCOc1cc(Oc2ccc(C(F)(F)F)cc2Cl)ccc1[N+](=O)[O-]`, the concentration at half-maximal activity (AC50) is 5.27 µM (active).

As for `N#CC(CCc1ccc(Cl)cc1)(Cn1cncn1)c1ccccc1` (stereo not given), the AC50 was 85.6 µM (active).

As for `Cc1ccc(-c2c(Cl)nc(C#N)n2S(=O)(=O)N(C)C)cc1`, the outcome was inactive.

For `CC1COC(Cn2cncn2)(c2ccc(Oc3ccc(Cl)cc3)cc2Cl)O1` (stereo not given), the compound was classed as inactive.

On to `CON(C)C(=O)Nc1ccc(Cl)c(Cl)c1`, for which the AC50 is 29.8 µM (active).

(Values after PubChem BioAssay (EPA / NIEHS).)
